For 69 compounds, growth results are on record in PubChem BioAssay (NCI).

Several values for one entry are separate records, joined by “and”; a condition that tells them apart may be missing. Equal values may be shown once. The panel holds about 83,000 compounds, 20% with a hit somewhere; the sample as a whole holds those more often.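 Percent growth is the endpoint: 0 to 100 indicates growth inhibition (40 means 60% inhibition), 0 means no net growth, and negative values indicate cell death.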 Activity calls are given as the source filed them. The calls were made as follows: active = growth percent below 10; inactive = the rest.

For this assay, the system named is HL-60(TB) leukemia. Briefly: NCI-60 one-dose screen, 48 h (100 = growth as untreated, 0 = no growth, -100 = all killed). The following applies: 10 µM unless noted.

With `c1cncc(CNc2ccccc2-c2nnc(Nc3ccc4c(c3)OCCO4)o2)c1`, the growth is 8.71% (active).

For `Cc1ccc(C(=O)N2C/C(=C/c3ccccc3)C(=O)/C(=C/c3ccccc3)C2)cc1`, the growth is 73.7% (inactive).

With `Cn1c2ccccc2c2nn(C(=O)c3ccccc3)c(=O)nc21`, the growth was 110% (inactive).

For `O=C(O)c1ccc(Br)nc1`, the growth was 94.4% (inactive).

Regarding `COc1cc(NCCCCCNC(C)C)c2ncccc2c1`, the growth is 104% (inactive) and 58.4% (inactive).

For the compound `CCCCN(CCCC)CCCNc1c2c(nc3ccc(Cl)cc13)CCCC2`, the growth is 89% (inactive).

`CCc1onc(-c2ccc(OC)cc2)c1-c1ccccc1OCCN(CC)CC`: the growth is 82.6% (inactive).

Turning to `Nc1nc(=S)c2ncn(C3OC(COP(=O)(O)O)C(O)C3O)c2[nH]1` (centres undefined), the growth was 16.3% (inactive).

As for `COc1ccc2oc3cc(NCCN(C)C)ccc3c(=O)c2c1`, the growth is 22% (inactive).

Consider `NS(=O)(=O)c1ccc(N2Cc3cc(Cl)ccc3OC3=C2C(=O)N(CC2CCCCC2)C3=O)cc1`, for which the growth was -35.9% (active).

In the case of `Cc1nc2ccccc2c2nnc(SCC(=O)N(Cc3ccccc3)c3ccccc3)n12`, the growth was 105% (inactive).

For `Nc1ccccc1Nc1ccccc1`, the growth is 23.5% (inactive) and 11.2% (inactive).

For `CCCCN1C(=O)c2cccc3c(-c4ccc5c(c4)ncn5C4CCCCC4)ccc(c23)C1=O`, the growth was 99.7% (inactive).

Turning to `Cc1ccc(S(=O)(=O)Nc2nc3ccccc3nc2Nc2ccc3nsnc3c2)cc1`, the growth is 45.4% (inactive) and 37.2% (inactive).

Consider `O=C(O)/C=C(\c1nc2ccc([N+](=O)[O-])cc2[nH]1)c1cc(Cl)ccc1O`, for which the growth was 10.8% (inactive).

`O=C(Nc1cccc(Cl)c1)c1cc2ccccc2cc1O`: the growth is 5.85% (active) and -13.6% (active).

With `Clc1ccc2c(c1)c(-c1ccccc1)nc1nncn12`, the growth is 112% (inactive).

As for `CCOC(=O)C(C)(CSSCC(C)(NC(=O)c1ccc2ccccc2c1)C(=O)OCC)NC(=O)c1ccc2ccccc2c1` (centres undefined), the growth is 98.8% (inactive).

In the case of `Nc1ccccc1SC1CC(=O)N(c2cccc3ccccc23)C1=O` (centres undefined), the growth is 97% (inactive).

On to `Cc1ccc(C)c2c1C(=O)OC2=O`, for which the growth is 29.7% (inactive).

As for `Nc1ccccc1SC(CC(=O)c1ccccc1)c1cccc([N+](=O)[O-])c1` (centres undefined), the growth is 96.8% (inactive) and 88.5% (inactive).

On to `CC(C)OC(=O)Nn1cnc2ccccc21`, for which the growth was 96.5% (inactive).

As to `Cc1ccc(C(=O)Nc2ccccc2C(=O)N/N=C(\c2ccccc2)c2ccccn2)cc1`, the growth was 2.36% (active).

As to `CC(=O)Oc1ccc(C(c2ccc(OC(C)=O)cc2)c2ccccn2)cc1`, the growth is 102% (inactive).

Take `COc1cc2c(c(OC)c1OC)-c1ccc(OC)c(=O)cc1[C@@H](NC(C)=O)CC2`: the growth was -36% (active) and -38.2% (active).

Consider `Cc1ccc(-c2cc(-c3ccc(Cl)cc3)nc(NC(=O)c3cccnc3)n2)cc1`, for which the growth was 110% (inactive).

In the case of `CCCCCCNc1cc(C)nc2ccc(OC)cc12`, the growth is 63.3% (inactive).

Take `O=C(/C=C/c1ccc(Cl)cc1)c1ccc(O)c(CN2CCN(c3cc4c(cc3F)c(=O)c(C(=O)O)cn4C3CC3)CC2)c1`: the growth was 51.5% (inactive).

With `C#Cc1cccc(NC(=O)c2ccc(NC(=O)CCl)cc2)c1`, the growth was 11.7% [8.25 µM] (inactive).

In the case of `CCOC(CN1CCN(CC(C)C(=O)c2ccccc2)CC1)c1ccccc1` (centres undefined), the growth was 110% (inactive).

Regarding `O=C(O)c1ccc2c(c1)CCC2`, the growth was 68.3% (inactive).

On to `COc1ccc(-n2sc(=O)n(Cc3ccc(COC(=O)C(C)c4ccc(CC(C)C)cc4)cc3)c2=O)cc1` (centres undefined), for which the growth is -43.3% (active).

On to `COc1ccc2c(c1)CCCC21C(=O)Nc2ccccc21` (centres undefined), for which the growth was 88% (inactive).

For the compound `C[C@@H](CO)[C@@H]1CCC=C2CC[C@]3(C)[C@H](CC[C@@H]4[C@@]5(C)CCCNC(C)(C)[C@@H]5CC[C@]43C)[C@H]21`, the growth was -6.22% (active).

In the case of `COc1ccc(C2SC(C)C(=O)N2CCc2cccs2)cc1OC` (centres undefined), the growth is 74.5% (inactive).

Consider `O=C(CN1C(=O)NC2NC(=O)NC21)N/N=C/c1ccccc1[N+](=O)[O-]` (centres undefined), for which the growth is 99.2% (inactive).

Regarding `Cc1ccc(-c2cn(C/C=C3\C=CN(S(=O)(=O)c4ccccc4)CC3)nn2)cc1`, the growth is 105% (inactive).

With `Cc1ccc2nc(-c3c(N)n[nH]c3CCCO)[nH]c(=O)c2c1`, the growth is 108% (inactive).

With `C=C(C)[C@@H]1CC[C@]2(C(=O)NCC(=O)OC)CC[C@]3(C)[C@H](CC[C@@H]4[C@@]5(C)Cc6c([nH]c7ccccc67)C(C)(C)[C@@H]5CC[C@]43C)[C@@H]12`, the growth was 64.8% (inactive).

Consider `O=C1NC(c2ccc(F)cc2)N=C2C(c3ccccc3)=NOC12` (centres undefined), for which the growth is 101% (inactive).

Regarding `O=C(Cn1c(=O)sc2ccccc21)NNS(=O)(=O)c1ccccc1[N+](=O)[O-]`, the growth was 94.9% (inactive).

`Cc1cc(Br)nnc1Br`: the growth is 84.3% (inactive).

For the compound `Cc1[nH]c(=O)[nH]c(=O)c1Br`, the growth is 129% (inactive).

Consider `CC(=O)c1cc2c(N)c(C(=O)Nc3ccccc3)sc2nc1C`, for which the growth was 55.6% (inactive).

As to `O=c1[nH]ncc(Br)c1Br`, the growth is 65.5% (inactive).

As for `COc1ccc2c(CCC(c3ccccc3)c3ccccc3)c3[n+](cc2c1OC)CCc1cc2c(cc1-3)OCO2`, the growth was -40.6% (active).

For `Cn1cc(-c2cc3ncnc(Nc4ccc(CC(=O)Nc5cc(C(C)(C)C)on5)cc4)c3s2)cn1`, the growth is 57.5% (inactive).

In the case of `COc1nccc2cc3c(=O)n4c(cc5ccccc54)c(=O)n3c12`, the growth was 93.5% (inactive).

Regarding `CCCCCCCCCCCCCCNC(=O)Nc1ccc(Cl)c(Cl)c1`, the growth was 79.1% (inactive).

In the case of `C[N+]1(CCC[N+]2(C)C[C@@H]3[C@H](C2)[C@@H]2C=C[C@H]3C2)CCOCC1` (some centres undefined), the growth is 122% (inactive).

Consider `C1CN(SSN2CCOCC2)CCO1`, for which the growth is 35.6% [100 µM] (inactive).

With `COc1ccc(Nc2ccnc(N3CCN(c4ccnc5cc(Cl)ccc45)CC3)n2)cc1`, the growth is -16.8% (active).

As to `Cc1cc(Nc2ccc(C)c(Cl)c2)n2nc(C(F)(F)F)nc2n1`, the growth is 100% (inactive).

As for `CC(=O)N1N=C(c2ccc(Nc3nc(Nc4ccccc4)nc(Nc4ccccc4)n3)cc2)CC1c1cccc([N+](=O)[O-])c1` (centres undefined), the growth is 94.8% (inactive).

As for `COc1ccc(OC)c(NC=O)c1`, the growth is 62.2% (inactive).

For `CCCCCCCC(=O)SCC/C=C/[C@@H]1CC(=O)NCc2cccc(n2)C2=N[C@@](C)(CS2)C(=O)N[C@@H](C(C)C)C(=O)O1`, the growth is 19.9% (inactive).

Turning to `COc1cc(-n2cc(-c3cc(O)c(C/C=C(\C)CCC=C(C)C)c(O)c3)nn2)cc2c1O[C@]1(C)CC[C@@H](O)C(C)(C)[C@H]1C2`, the growth is -13.9% (active).

On to `C#Cc1ccc(-n2c(/C=C/c3ccc(Cl)c(F)c3)nc3ncccc3c2=O)cc1`, for which the growth is -35.9% (active).

`O=C1Nc2ccc(F)cc2/C1=C\c1c(-c2ccccc2)nc2ccccn12`: the growth was 56.4% (inactive).

On to `OCCCC1CCN(C(Cc2ccccc2)c2ccccc2)CC1` (centres undefined), for which the growth was 95.8% (inactive).

Turning to `COc1cc(-c2ncn(/C=C\C(=O)OC(C)C)n2)cc(C(F)(F)F)c1`, the growth was 7.55% (active).

Consider `COc1ccc(NC(=O)c2cc3ccccc3nc2Nc2cc(OC)c(OC)c(OC)c2)cc1`, for which the growth is 67.3% (inactive).

On to `CCOC(=O)Nc1nc2ccccc2[nH]1`, for which the growth is 101% (inactive) and -38.2% (active).

For `C=CCSc1nc2ccccc2cc1/C=N/O`, the growth was 92.1% (inactive).

With `COc1cc(-c2nc(-c3ccccc3)c(-c3ccccc3)[nH]2)cc(OC)c1O`, the growth was -8.92% (active).

For the compound `Nc1nc(N)c(C=Nc2ccc(Br)cc2)c(Nc2ccc(Br)cc2)n1`, the growth is 90% (inactive).

In the case of `Cn1cc(-c2noc(-c3cn(C)c4ncc(F)cc34)n2)c2ccccc21`, the growth was 85.5% (inactive).

Regarding `O=C1/C(=C\c2ccc3nccnc3c2)SC(=S)N1CCc1ccc(O)cc1`, the growth was 75.6% (inactive).

Regarding `O=C(/C=C/c1cccc(O)c1)c1cccc(-n2cc(-c3ccccc3)[nH]c2=O)c1`, the growth was 42.1% (inactive).
